# Results filed as inconclusive are left out. Active and inactive are the calls of the source. The call rests on the fitted dose curve; in most records, active means well fitted activation curve with a large enough effect in the repeat runs; inconclusive means weak or mixed curves; inactive means flat fitted curve, though single readings scatter.
# Test: A CellTox Green Cytotoxicity Assay to monitor cytotoxicity in HepG2 cells - 32 hour (AID 1224883); further: nearly all actives have a fitted effect of over 50% in size
# Conditions: CellTox Green fluorescence; series mostly up to 76.8 µM; cytotoxicity increase: at the top concentration
# Source text: National Center for Advancing Translational Sciences [NCATS]
# NIH Chemical Genomics Center [NCGC]
# U.S. Environmental Protection Agency [EPA]
# National Institutes of Environmental Health Sciences [NIEHS]
# National Toxicology Program [NTP]
# Cell-based models are critical for drug discovery. Determining the natural cytotoxic effects resulting from test compounds is an essential research activity. A CellTox Green Cytotoxicity Assay to monitor cytotoxicity in real time of continues cell culture during 40 hours of the compound treatment was used to screen Tox21 10K library compounds in HepG2 cells. CellTox Green Cytotoxicity Assay is a nonlytic, homogeneous, biofluorescent method to measure cytotoxicity in cell culture after experimental manipulation. The assay system uses a proprietary asymmetric cyanine dye that is excluded from viable cells but preferentially stains the dead cell's DNA. […] Viable cells produce no appreciable increases in fluorescence. Therefore, the fluorescence signal produced by the binding interaction with dead cell DNA is proportional to cytotoxicity.
# The mixture of HepG2 cell suspension and reagents were dispensed at 600cells/6 ul/well in 1536-well tissue culture treated black solid bottom plates using a Multidrop dispenser. After the assay plates were incubated at a 37 C/5% CO2 incubator for 5 hours, 23 nL of compounds dissolved in DMSO, positive and negative controls was transferred to the assay plate by a pintool work station. The plates were incubated at 37 C for 40 hours. The fluorescence intensity were measured at 0h, 8h, 16h, 24h, 32h and 40h time points using ViewLux plate reader during compound treatment.
# On the % scale 0 is the no-effect control and ±100 the full control effect; potency means the concentration at half of the fitted maximal effect.
Structure (SMILES),cytotoxicity increase,Potency
Nc1[nH]c(=O)ncc1F,-12.3% [at 35.3 µM] (inactive),–
CC1CCN(CCCC(=O)c2ccc(F)cc2)CC1,-11.4% [at 35.3 µM] (inactive),–
Cn1cnc2c(=O)[nH]c(N)nc21,3.3% (inactive),–
C#CC(O)CCCCC (stereo not given),-1.48% (inactive),–
CC(=O)N[C@@H](CCC(N)=O)C(=O)O,-1.12% [at 35.3 µM] (inactive),–
C#CC(C)(O)CC(C)C (stereo not given),-5.81% (inactive),–
CSc1nc(NC2CC2)nc(NC(C)(C)C)n1,20.8% (inactive),–
CCN(CC)C(=O)c1ccc(O)c(OC)c1,-1.13% [at 35.3 µM] (inactive),–
C=CCSCC1Nc2cc(Cl)c(S(N)(=O)=O)cc2S(=O)(=O)N1 (stereo not given),-5.97% [at 35.3 µM] (inactive),–
CCCCC1CCCCC(=O)O1 (stereo not given),8.78% (inactive),–
C=C(C)C(=O)NCCC[N+](C)(C)C,0.163% (inactive),–
C=C(C)C(=O)NCCCN(C)C,-16.8% (inactive),–
Nc1ncnc2c1ncn2Cc1c(F)cccc1Cl,-8.24% [at 35.3 µM] (inactive),–
CC(C)CCOC(=O)CC(C)C,-12% (inactive),–
C[C@H]1O[C@@H](n2cc(F)c(=O)[nH]c2=O)[C@H](O)[C@@H]1O,-21% [at 35.3 µM] (inactive),–
CCC(=O)/C=C/c1ccc(OC)cc1,5.63% (inactive),–
O=C(O)c1ccccc1-c1ccc(C(F)(F)F)cc1,-12.2% [at 35.3 µM] (inactive),–
CC(C)(O)c1ccccc1,-8.71% (inactive),–
Cc1ccc(Nc2ccc(O)c3c2C(=O)c2ccccc2C3=O)cc1,-8.79% (inactive),–
CC(C)=CC(=O)O,7.16% (inactive),–

Structure (SMILES),cytotoxicity increase,Potency
CCCCCCCCCCCCCCC,-0.312% (inactive),–
CC(C)CCCCCCN,12.4% (inactive),–
CCCCCCCCCCC1CO1 (stereo not given),3.55% (inactive),–
CCCCCCOC(=O)CC(CC(=O)OCCCCCC)(OC(=O)CCC)C(=O)OCCCCCC,-10% (inactive),–
CC(=O)O[C@H](CC(=O)[O-])C[N+](C)(C)C,-15.6% (inactive),–
Cc1c(F)cc2c(=O)c(C(=O)O)cn3c2c1CCC3C (stereo not given),-3.32% [at 35.3 µM] (inactive),–
NC1CCN(c2cccc(Cl)n2)CC1,-0.405% [at 35.3 µM] (inactive),–
COC(=O)[C@H]1[C@H]2C[C@@H]3c4[nH]c5cc(OC)ccc5c4CCN3C[C@H]2C[C@@H](OC(=O)COc2ccc(OC)cc2)[C@@H]1OC,-0.521% [at 35.3 µM] (inactive),–
CCO[Si](C)(OCC)OCC,-7.04% (inactive),–
Nc1nc(F)nc2c1ncn2[C@@H]1O[C@H](CO)[C@@H](O)[C@@H]1O,-13% [at 35.3 µM] (inactive),–
COC(=O)C1=C(C)NC(C)=C(C(=O)OCC(C)=O)C1c1ccccc1[N+](=O)[O-] (stereo not given),0.832% [at 35.3 µM] (inactive),–
CCCCNc1ccccc1,-8.38% (inactive),–
CC(C)COC(=O)C(C)C,-7% (inactive),–
O=C(O)C1CCC1,-6.59% [at 35.3 µM] (inactive),–
c1ccc(SCCSc2ccccc2)cc1,6.08% (inactive),–
CC(C)CCCC(C)CCCC(C)CCCCC(C)CCCC(C)CCCC(C)C (stereo not given),1.04% [at 35.3 µM] (inactive),–
CCCCOCC(C)OCC(C)O (stereo not given),-4.09% (inactive),–
CC(C)(C)CC(C)(C)N,7.72% (inactive),–
c1cc(CN2CCCCC2)cc(OCCCNc2nc3ccccc3s2)c1,–,23.9 µM (active)
OCC(CO)(CO)COCC(CO)(CO)CO,-4.04% (inactive),–

# From PubChem BioAssay (Tox21)
